Laboratory results from the OligoGym collection.

Molecular target: FIZ1
Assay: pooled miR-30 sensor sort-seq; sequence = guide strand
Conditions: shRNA
Further: reference of the scale not given here.

| Sequence | sensor-assay potency score (higher = more potent) |
| --- | --- |
| TTGAGGTAGCACTCGTGGCGGA | -0.466 |
| TTCTCGCACTCGGAGCAGCCGA | -1.7 |
| TGGTACAGGGTGTCTTCCGAGG | -1.47 |
| TCTCGCACTCGGAGCAGCCGAA | -1.41 |
| TGGTTGGCTAGGTTGAAGCTGT | -0.915 |
| TGAAGCTGTGCTTGAAACCCTT | -0.439 |
| AACAGCTTCTCGCACTCGGAGC | -1.76 |
| TGAGCGGAACAGCTTCTCGCAC | -1.25 |
| TAGATCAGTCCATTCTACTGGG | 0.523 |
| TTTCTCACCAGTGTGGACGACC | -0.391 |
| TTGAAGGGCTTCACGTCGGTGT | 0.144 |

Molecular target: FKBP10
Assay: as above
Conditions: shRNA

| Sequence | sensor-assay potency score (higher = more potent) |
| --- | --- |
| TCAAACAGCAGCACAGCACTGC | 0.521 |
| TTGATCAGCCAACCAGAGCCGA | -0.877 |
| TCGTCGACTGTGATCTTGCCGT | -0.799 |
| TAGCTGGTGTCGAAGAAGGTGC | -0.841 |
| TTGAAGATTAGCACGGCAGAGC | -0.871 |
| TAGCTTGAATCAAACTTCTTGC | 0.0257 |
| TAATCTTCCTTCTCTCTCCAGG | -0.239 |
| TAGCTGGACAGCGTCCTTCGGG | -1.26 |
| ATAGCTTGAATCAAACTTCTTG | 0.371 |
| TTGAATCAAACTTCTTGCCATC | -0.96 |
| TTCCTTGTTCCACACATCCAGC | -1.14 |
| TATGGTTTTCTCAGGGTCCTGC | 0.0683 |

Molecular target: FKBPL
Assay: as above
Conditions: shRNA

| Sequence | sensor-assay potency score (higher = more potent) |
| --- | --- |
| TCTATCGCCAGCACCTTCTTGA | 0.068 |
| TTCCTCACCTTGACACATGGAC | -0.29 |
| TTCGGTAGGAGGGTCTCGGGGC | -0.399 |
| TAGTTAGCTCTGTCCAGCCCTC | -1.24 |
| ATCTTCTTGACAAAGCTCCCAT | -0.554 |
| ATGAAGGACAGTTCGTTCTGGA | 0.322 |
| TTTCGGTAGGAGGGTCTCGGGG | -1.79 |
| TGACACATGGACTCCAAGCATT | -1.29 |
| TTGGCATGAAGGACAGTTCGTT | 0.00211 |
| TAATCTGAATAACTGAATCAAG | -1.19 |
| TTGAGTATGCTCTAGAATTTGG | -0.551 |
| TTCCTTCTCGCTAGTCTCCAGC | -1.31 |

Molecular target: FKTN
Assay: as above
Conditions: shRNA

| Sequence | sensor-assay potency score (higher = more potent) |
| --- | --- |
| TACTTCTTCTACAAAGTGCATT | -0.78 |
| TTGCATTGTGAAGTAGAGCCAT | 0.152 |
| TTAACTGCACGCCACTGTGTGC | -1.27 |
| TTTGCAGATATAGTGCAGGGGG | -0.241 |
| TATCAGATTTGTAATCTTGTAT | 0.319 |
